From the supplement of paper PMC6522484 come the findings set out here.

Assay [1] deals with DLD1. Put plainly: cell viability (CellTiter-Glo) relative to plate median (fraction of plate median); higher = more viable cells. Conditions: 5 µM; treatment time 24 h; reporter: 7TFP. The procedure, abridged:
(§1)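 Stable lentiviral TCF/Wnt firefly luciferase reporters (7TFP or TCF4/Wnt) were present in the colorectal cancer cell lines used. These cells received library compounds at a final 5 µM for 24 h, and parallel plates were read for firefly luciferase or CellTiterGlo luminescence. Each well was normalised to the plate median, and the value reported is the mean of two independent replicates.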

The subject of the next assay is HCT116. The description is as above. Conditions: 5 µM; treatment time 24 h; reporter: TCF4/Wnt. The procedure, abridged:
as §1

In assay [2] the test system is SW480. The assay is described as above. Conditions: 5 µM; treatment time 24 h; reporter: 7TFP. The gist of the method:
as §1

Assay [3] relates to DLD1. Put plainly: TCF/Wnt firefly luciferase reporter signal relative to plate median (fraction of plate median); higher = higher Wnt reporter signal. Conditions: 5 µM; treatment time 24 h; reporter: 7TFP. The gist of the method: as §1
For assay [4], the system named is SW480. The assay is described as above. Conditions: 5 µM; treatment time 24 h; reporter: 7TFP. The procedure, abridged:
as §1

Where a name gives a salt, the structure may show the parent alone. ± gives the standard deviation of the averaged measurements.

With `COc1cc(NS(=O)(=O)c2ccc(N)cc2)ncn1`, the cell viability was 0.88 ± 0.0092 with DLD1 [1], 0.9455 ± 0.005 in the assay on HCT116 and 0.931 ± 0.037 with SW480 [2]. Also, the “TCF/Wnt firefly luciferase reporter signal” value came to 0.99 ± 0.028 with DLD1 [3] and 0.941 ± 0.028 in the assay on SW480 [4].

Consider `CC1(C)C(=O)CC[C@@]2(C)C1C[C@@H](O)[C@@]1(C)C3=CC(=O)O[C@@H](c4ccoc4)[C@]3(C)CCC21` (stereo not given in full), for which the cell viability with DLD1 [1] turned out to be 0.9595 ± 0.0035; in the assay with HCT116 it was 1.06; with SW480 [2] it was 0.969 ± 0.027. Also, the figures for the “TCF/Wnt firefly luciferase reporter signal” value in the assay on DLD1 [3] and in the assay with SW480 [4] were 0.937 ± 0.028 and 0.967 ± 0.013, respectively.

On to `CN(C)CCCN1c2ccccc2CCc2ccc(Cl)cc21`, for which the cell viability amounted to 1.04 with DLD1 [1], 0.984 ± 0.051 in the assay on HCT116 and 1.06 ± 0.021 with SW480 [2]. In addition, the “TCF/Wnt firefly luciferase reporter signal” value in the assay with DLD1 [3] amounted to 1.06 ± 0.1; in the assay with SW480 [4], 1.01 ± 0.055.

`Cc1cc(-n2c(=O)[nH]c(=O)n(C)c2=O)ccc1Oc1ccc(SC(F)(F)F)cc1`: the cell viability with DLD1 [1] stood at 0.946 ± 0.052; in the assay on HCT116, 1 ± 0.023; in the assay with SW480 [2], 0.952 ± 0.016. Also, the “TCF/Wnt firefly luciferase reporter signal” value with DLD1 [3] came to 0.926 ± 0.013; in the assay on SW480 [4] it was 1.04 ± 0.06.

For `C(=C\c1ccccc1)/CN1CCN(C(c2ccccc2)c2ccccc2)CC1`, the cell viability in the assay with DLD1 [1] amounted to 0.989 ± 0.072; in the assay on HCT116, 1.09 ± 0.021; in the assay on SW480 [2], 1.035 ± 0.0071. The “TCF/Wnt firefly luciferase reporter signal” value in the assay with DLD1 [3] was 1.17 ± 0.11; with SW480 [4] it was 0.936 ± 0.15.

With `CCN(CC)CCNC(=O)c1cc(S(C)(=O)=O)ccc1OC`, the results for the cell viability in the assay on DLD1 [1], with HCT116 and with SW480 [2] were 0.99 ± 0.13, 1.025 ± 0.0071 and 1 ± 0.023, respectively. Besides, the “TCF/Wnt firefly luciferase reporter signal” value was 0.971 ± 0.084 in the assay on DLD1 [3] and 0.925 ± 0.039 in the assay with SW480 [4].

Consider `O=CN(O)CCCC(NC(=O)C(CO)NC(=O)C1COC(c2ccccc2O)=N1)C(=O)NCCC(=O)NC1CCCN(O)C1=O` (stereo not given) [Oxachelin hydrate], for which the results for the cell viability in the assay with DLD1 [1], in the assay with HCT116 and in the assay on SW480 [2] were 1.09 ± 0.13, 1.11 ± 0.12 and 1.02 ± 0.05, respectively. Moreover, the “TCF/Wnt firefly luciferase reporter signal” value in the assay with DLD1 [3] was determined as 1.2 ± 0.014; in the assay with SW480 [4] it was 0.946 ± 0.16.

Consider `O=C(O)c1cn(C2CC2)c2cc(N3CCNCC3)c(F)cc2c1=O`, for which the figures for the cell viability with DLD1 [1], in the assay with HCT116 and in the assay on SW480 [2] were 0.964 ± 0.037, 0.988 ± 0.015 and 1.03 ± 0.021, respectively. Also, the results for the “TCF/Wnt firefly luciferase reporter signal” value in the assay with DLD1 [3] and with SW480 [4] were 1.05 ± 0.078 and 1.07 ± 0.014, respectively.

For `COc1cc(O)c2c(=O)cc(-c3ccc(OC)c(-c4c(O)cc(O)c5c(=O)cc(-c6ccc(O)cc6)oc45)c3)oc2c1` [GINKGETIN, K salt], the values for the cell viability in the assay on DLD1 [1], in the assay on HCT116 and with SW480 [2] were 0.994 ± 0.079, 0.899 ± 0.04 and 0.9925 ± 0.0092, respectively. In addition, the “TCF/Wnt firefly luciferase reporter signal” value with DLD1 [3] was 1.1 ± 0.15; in the assay with SW480 [4], 1.16 ± 0.2.

For the compound `C=C(C)[C@@H]1CC[C@]2(C(=O)O)CC[C@]3(C)[C@H](CC[C@@H]4[C@@]5(C)CC[C@H](O)C(C)(C)[C@@H]5CC[C@]43C)[C@@H]12`, the cell viability in the assay on DLD1 [1] was 1.03 ± 0.021; in the assay with HCT116 it was 1.09; with SW480 [2], 1.005 ± 0.0071. Further, the entries for the “TCF/Wnt firefly luciferase reporter signal” value in the assay with DLD1 [3] and in the assay on SW480 [4] were 1.055 ± 0.0071 and 1.01 ± 0.014, respectively.

As to `C[C@@H]1CC[C@]2(C(=O)O[C@@H]3O[C@H](CO)[C@@H](O)[C@H](O)[C@H]3O)CC[C@]3(C)C(=CC[C@@H]4[C@@]5(C)C[C@@H](O)[C@H](O)[C@@](C)(CO)[C@@H]5CC[C@]43C)[C@@H]2[C@]1(C)O` [Nigaichigoside F1], the cell viability is 1.17 ± 0.11 in the assay on DLD1 [1], 1.02 ± 0.072 in the assay with HCT116 and 1.05 ± 0.042 in the assay with SW480 [2]. The “TCF/Wnt firefly luciferase reporter signal” value in the assay on DLD1 [3] is 1.08 ± 0.028; in the assay with SW480 [4], 1.06 ± 0.24.

In the case of `CC(=O)N(c1onc(C)c1C)S(=O)(=O)c1ccc(N)cc1`, the results for the cell viability in the assay with DLD1 [1], in the assay on HCT116 and with SW480 [2] were 1.02 ± 0.034, 1.05 ± 0.19 and 0.935 ± 0.06, respectively. The results for the “TCF/Wnt firefly luciferase reporter signal” value with DLD1 [3] and with SW480 [4] were 0.933 ± 0.0014 and 0.985 ± 0.021, respectively.

For the compound `CCOC(=O)c1ccc(N)cc1`, the cell viability with DLD1 [1] was 1 ± 0.05; in the assay with HCT116, 0.903 ± 0.076; in the assay on SW480 [2], 1.005 ± 0.0071. The “TCF/Wnt firefly luciferase reporter signal” value in the assay on DLD1 [3] was 0.9395 ± 0.0092; with SW480 [4] it was 0.897 ± 0.09.

On to `CCOc1ccc2nc(S(N)(=O)=O)sc2c1`, for which the cell viability came to 0.972 ± 0.054 in the assay on DLD1 [1], 0.896 ± 0.15 with HCT116 and 0.961 ± 0.014 in the assay with SW480 [2]. The “TCF/Wnt firefly luciferase reporter signal” value stood at 0.704 ± 0.088 with DLD1 [3] and 0.891 ± 0.091 in the assay with SW480 [4].
